# Laboratory results as given in PubChem BioAssay (Tox21).
# Where “and” joins values, the source holds several entries; their conditions need not be identical. Equal entries are not always repeated. Records with an inconclusive call do not appear. A call without a number means that no potency is given here. Some compounds were tested as several samples or in several runs, with calls that do not always agree. Calls of active or inactive are those of the source. Calls come from the whole dose curve; as a rule, active = well fitted curve in the direction sought with a large enough effect in the repeat runs; inconclusive = weak or mixed curves; inactive = no such curve, though single readings can be large; an effect the other way counts as inactive or inconclusive.
# System: not listed separately
# Test: Caspase-3/7 induction in CHO-K1 cells by small molecules, qHTS assay (AID 1346980); note: nearly all actives have a fitted effect of over 15% in size
# Conditions: CHO-K1 caspase-3/7 induction, Caspase-Glo luminescence, 17 h; series mostly up to 92.4 µM; caspase-3/7 activation: at the top concentration
# Method in brief: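 Wild-type CHO-K1 cells exposed to compounds for 17hr at 37 C, 5% CO2. Caspase-3/7 activity then measured by Caspase-Glo 3/7 luminescence after 30min at room temperature.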
# Potency is the fitted concentration of half-maximal effect.
Compound,Potency,caspase-3/7 activation
CNC(=O)CSP(=S)(OC)OC,inactive,
CCCCOCCOC(C)=O,inactive,
CC(C)(C#N)N=NC(C)(C)C#N,inactive,
O=C(O)c1nn(Cc2ccc(Cl)cc2Cl)c2ccccc12,inactive,
CC1CC(=O)O1 (centres undefined),inactive,
C=CC(Cl)CCl (centres undefined),inactive,
C=CC(=O)OCC(CC)(COC(=O)C=C)COC(=O)C=C,4.86 µM (active),
CCCCC(C#N)(Cn1cncn1)c1ccc(Cl)cc1 (centres undefined),inactive,
Oc1ccc(Cl)cc1Cl,inactive,
CC(C)(O)C#N,inactive,
O=NN1CCOCC1,inactive,
CCOC(=O)c1ccccc1N,inactive,
COc1ccc(O)c(C(C)(C)C)c1,inactive,
CCNc1nc(Cl)nc(NC(C)(C)C#N)n1,inactive,
Brc1ccc(Br)cc1,inactive,
CCC/C=N/O,inactive,
CCCCOC(=O)COC(=O)c1ccccc1C(=O)OCCCC,inactive,
Nc1ncn[nH]1,inactive,
CC(C)(c1ccccc1)c1ccc(O)c(C(C)(C)c2ccccc2)c1,27.1 µM (active) and 61.1 µM (active),

Compound,Potency,caspase-3/7 activation
c1ccc(C2CO2)cc1 (centres undefined),inactive,
Clc1ccc(C(Cl)(Cl)Cl)cc1,inactive,
COc1ccc(C=O)cc1OC,inactive,
CCOS(=O)(=O)OCC,inactive,
ClCC(Cl)CCl,inactive,
O=NN(c1ccccc1)c1ccccc1,inactive,
CCC[CH2][Sn]([Cl])([CH2]CCC)[CH2]CCC,274 nM (active) and 545 nM (active),
Clc1cccc(C(Cl)(Cl)Cl)n1,inactive,
COP(=O)(NC(C)=O)SC (centres undefined),,-0.219% (inactive)
CSc1nc(NC(C)C)nc(NC(C)C)n1,inactive,
CC(C)COC(=O)c1ccccc1C(=O)OCC(C)C,inactive,
CN(C)c1ccccc1,inactive,
CCOP(=S)(OCC)OP(=S)(OCC)OCC,inactive,
CCOP(=O)(OCC)OCC,inactive,
[CH3][Sn]([Cl])([Cl])[Cl],inactive,
ClCc1ccccn1,inactive,
CCCCCCCC[N+](C)(CCCCCCCC)CCCCCCCC,12.2 µM (active) and 13.7 µM (active),
CC1(C)C(C(=O)OC(C#N)c2cccc(Oc3ccccc3)c2)C1(C)C (centres undefined),inactive,
CCOP(=S)(OCC)SCSC(C)(C)C,inactive,

# System: not listed separately
# Test: Caspase-3/7 induction in HepG2 cells by small molecules, qHTS cell viability counter screen (AID 1346981); note: nearly all actives have a fitted effect of over 30% in size
# Conditions: CellTiter-Fluor fluorescence, 17 h; series mostly up to 92.4 µM; activity change, negative = cytotoxicity: at the top concentration
# Method in brief: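 Treatment of HepG2 cells with DMSO-delivered compounds ran 16 hr at 37 C following a 5-hr pre-incubation of 2,000 cells/well. CellTiter-Fluor fluorescence, read after 1 hr, served as the viability measure in a qHTS format.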
Compound,Potency,"activity change, negative = cytotoxicity"
CNC(=O)CSP(=S)(OC)OC,inactive,
CCCCOCCOC(C)=O,inactive,
CC(C)(C#N)N=NC(C)(C)C#N,inactive,
O=C(O)c1nn(Cc2ccc(Cl)cc2Cl)c2ccccc12,inactive,
CC1CC(=O)O1 (centres undefined),inactive,
C=CC(Cl)CCl (centres undefined),inactive,
C=CC(=O)OCC(CC)(COC(=O)C=C)COC(=O)C=C,35.3 µM (active) and 24.3 µM (active),
CCCCC(C#N)(Cn1cncn1)c1ccc(Cl)cc1 (centres undefined),inactive,
Oc1ccc(Cl)cc1Cl,inactive,
CC(C)(O)C#N,inactive,
O=NN1CCOCC1,inactive,
CCOC(=O)c1ccccc1N,inactive,
COc1ccc(O)c(C(C)(C)C)c1,inactive,
CCNc1nc(Cl)nc(NC(C)(C)C#N)n1,inactive,
Brc1ccc(Br)cc1,inactive,
CCC/C=N/O,inactive,
CCCCOC(=O)COC(=O)c1ccccc1C(=O)OCCCC,inactive,
Nc1ncn[nH]1,inactive,
CC(C)(c1ccccc1)c1ccc(O)c(C(C)(C)c2ccccc2)c1,54 µM (active),

Compound,Potency,"activity change, negative = cytotoxicity"
c1ccc(C2CO2)cc1 (centres undefined),inactive,
Clc1ccc(C(Cl)(Cl)Cl)cc1,inactive,
COc1ccc(C=O)cc1OC,inactive,
CCOS(=O)(=O)OCC,inactive,
ClCC(Cl)CCl,inactive,
O=NN(c1ccccc1)c1ccccc1,inactive,
CCC[CH2][Sn]([Cl])([CH2]CCC)[CH2]CCC,1.94 µM (active) and 4.33 µM (active),
Clc1cccc(C(Cl)(Cl)Cl)n1,inactive,
COP(=O)(NC(C)=O)SC (centres undefined),inactive,
CSc1nc(NC(C)C)nc(NC(C)C)n1,inactive,
CC(C)COC(=O)c1ccccc1C(=O)OCC(C)C,inactive,
CN(C)c1ccccc1,inactive,
CCOP(=S)(OCC)OP(=S)(OCC)OCC,inactive,
CCOP(=O)(OCC)OCC,inactive,
[CH3][Sn]([Cl])([Cl])[Cl],inactive,
ClCc1ccccn1,inactive,
CCCCCCCC[N+](C)(CCCCCCCC)CCCCCCCC,61 µM (active) and 15.4 µM (active) and 21.7 µM (active),
CC1(C)C(C(=O)OC(C#N)c2cccc(Oc3ccccc3)c2)C1(C)C (centres undefined),,6.56% (inactive)
CCOP(=S)(OCC)SCSC(C)(C)C,,9.12% (inactive)

# Biological target: Nuclear receptor subfamily 1 group I member 2 (Homo sapiens) (UniProt O75469)
# Test: Human pregnane X receptor (PXR) small molecule agonists, qHTS assay (AID 1346982); note: nearly all actives have a fitted effect of over 35% in size
# Conditions: PXR-Luc HepG2, CYP3A4 luciferase reporter, 24 h; series mostly up to 92.4 µM; activation: at the top concentration
# Method in brief: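 Stable HepG2 line reporting PXR-mediated CYP3A4 expression via luciferase. Treatment: 24 hr with compounds in DMSO at 37 C. Detection: ONE-Glo luminescence.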
# Chain of Nuclear receptor subfamily 1 group I member 2 (Homo sapiens) (O75469 whole entry, looked up): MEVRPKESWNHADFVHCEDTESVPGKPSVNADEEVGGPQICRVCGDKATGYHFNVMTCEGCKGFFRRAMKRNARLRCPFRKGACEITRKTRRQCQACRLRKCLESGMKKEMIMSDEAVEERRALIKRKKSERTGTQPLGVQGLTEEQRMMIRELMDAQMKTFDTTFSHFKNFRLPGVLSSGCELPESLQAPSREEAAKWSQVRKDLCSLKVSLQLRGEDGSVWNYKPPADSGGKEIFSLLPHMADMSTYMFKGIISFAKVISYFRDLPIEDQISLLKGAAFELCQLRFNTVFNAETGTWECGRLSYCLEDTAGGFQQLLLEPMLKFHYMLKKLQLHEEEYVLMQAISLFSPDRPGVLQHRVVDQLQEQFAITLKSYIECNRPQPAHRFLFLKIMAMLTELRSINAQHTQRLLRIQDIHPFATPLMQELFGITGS
Compound,Potency,activation
CNC(=O)CSP(=S)(OC)OC,62.8 µM (active) and inactive,
CCCCOCCOC(C)=O,inactive,
CC(C)(C#N)N=NC(C)(C)C#N,inactive,
O=C(O)c1nn(Cc2ccc(Cl)cc2Cl)c2ccccc12,60.7 µM (active) and inactive,
CC1CC(=O)O1 (centres undefined),inactive,
C=CC(Cl)CCl (centres undefined),,8.66% (inactive)
C=CC(=O)OCC(CC)(COC(=O)C=C)COC(=O)C=C,inactive,
CCCCC(C#N)(Cn1cncn1)c1ccc(Cl)cc1 (centres undefined),30.5 µM (active) and inactive,
Oc1ccc(Cl)cc1Cl,,-3.55% (inactive)
CC(C)(O)C#N,inactive,
O=NN1CCOCC1,inactive,
CCOC(=O)c1ccccc1N,inactive,
COc1ccc(O)c(C(C)(C)C)c1,,14.5% (inactive)
CCNc1nc(Cl)nc(NC(C)(C)C#N)n1,61.1 µM (active),
Brc1ccc(Br)cc1,inactive,
CCC/C=N/O,inactive,
CCCCOC(=O)COC(=O)c1ccccc1C(=O)OCCCC,inactive,
Nc1ncn[nH]1,inactive,
CC(C)(c1ccccc1)c1ccc(O)c(C(C)(C)c2ccccc2)c1,1.92 µM (active) and 3.86 µM (active),

Compound,Potency,activation
c1ccc(C2CO2)cc1 (centres undefined),inactive,
Clc1ccc(C(Cl)(Cl)Cl)cc1,inactive,
COc1ccc(C=O)cc1OC,,4.28% (inactive)
CCOS(=O)(=O)OCC,inactive,
ClCC(Cl)CCl,inactive,
O=NN(c1ccccc1)c1ccccc1,inactive,
CCC[CH2][Sn]([Cl])([CH2]CCC)[CH2]CCC,487 nM (active) and inactive,
Clc1cccc(C(Cl)(Cl)Cl)n1,inactive,
COP(=O)(NC(C)=O)SC (centres undefined),,-5.34% (inactive)
CSc1nc(NC(C)C)nc(NC(C)C)n1,30.5 µM (active) and 21.7 µM (active),
CC(C)COC(=O)c1ccccc1C(=O)OCC(C)C,inactive,
CN(C)c1ccccc1,inactive,
CCOP(=S)(OCC)OP(=S)(OCC)OCC,inactive,
CCOP(=O)(OCC)OCC,inactive,
[CH3][Sn]([Cl])([Cl])[Cl],inactive,
ClCc1ccccn1,inactive,
CCCCCCCC[N+](C)(CCCCCCCC)CCCCCCCC,12.2 µM (active) and 2.44 µM (active),
CC1(C)C(C(=O)OC(C#N)c2cccc(Oc3ccccc3)c2)C1(C)C (centres undefined),15.5 µM (active),
CCOP(=S)(OCC)SCSC(C)(C)C,61.6 µM (active) and inactive,
